High-throughput results as filed in PubChem.
Cruzain noTriton: blocks cruzain activity in detergent-free assay. P25779. purified cruzain, Z-FR-AMC fluorescence, no detergent. Potency, µM, actives largely listed as inhibitors. actives 2.3% (n = 200,000); also: nearly all actives have a fitted effect of over 40% in size
Target sequence (P25779 123-467 limits assumed): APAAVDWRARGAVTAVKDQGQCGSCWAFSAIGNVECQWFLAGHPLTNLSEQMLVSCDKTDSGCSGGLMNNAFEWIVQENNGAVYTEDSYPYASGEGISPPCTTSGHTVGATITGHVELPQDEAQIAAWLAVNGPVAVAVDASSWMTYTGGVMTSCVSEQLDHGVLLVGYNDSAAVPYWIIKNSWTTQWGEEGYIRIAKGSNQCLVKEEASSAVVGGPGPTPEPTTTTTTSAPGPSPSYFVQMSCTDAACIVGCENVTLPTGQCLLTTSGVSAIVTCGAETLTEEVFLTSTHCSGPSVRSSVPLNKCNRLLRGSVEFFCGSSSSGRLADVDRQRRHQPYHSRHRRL
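Purified cruzain at 1.5 nM, pre-incubated 15 min with compound at room temperature in 100 mM sodium acetate pH 5.5, 5 mM DTT, 0.00005% Triton X-100. Reaction started with 2 uM Z-FR-AMC; AMC fluorescence increase over 60 s gives rate.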
Cruzain inh Det: blocks cruzain activity in presence of Triton detergent; purified cruzain, Z-FR-AMC fluorescence, 0.01% Triton; Potency, µM, most hits filed as inhibitors; actives 0.43% (n = 200,000); AID 1478; also: nearly all actives have a fitted effect of over 40% in size
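Compounds were screened in titration against cruzain (1.5 nM) with 0.01% Triton X-100 to counter colloidal aggregation. Activity was the AMC fluorescence increase over 60 s after adding 2 uM Z-FR-AMC at pH 5.5.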
NS1 function inh: blocks influenza NS1 protein function | Potency, µM (titrated, usually from 46.1 µM) | actives 0.4% (n = 270,000); calls by dose curve; also: actives are rising curves; nearly all actives have a fitted effect of over 50% in size
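A cell-based growth assay was used: compounds that relieve NS1-induced slow growth of budding yeast raise OD600. Assay medium was yeast nitrogen base with ammonium sulphate and -URA supplement, pH 6.0, with 2% galactose.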
Large screens that a line does not name were inactive. The entries come from a sample that favours hits as a whole. Unless noted, calls follow the shape of the dose curve; as a rule, active = well fitted curve in the direction sought with a large enough effect; inconclusive = small, poorly fitted or top-dose-only effect, or another doubt; inactive = no such curve, though single readings can be large; an effect the other way counts as inactive or inconclusive.

O=C(COC(=O)C12CC3CC(CC(C3)C1)C2)NCCCc1ccccc1	none
Cc1ccn2cc(CCNS(=O)(=O)c3ccc(F)c(C(F)(F)F)c3)nc2c1	Cruzain noTriton 25µM
CCOC(=O)C1CCCN(C(=O)c2c(-c3ccccc3Cl)noc2C)C1 (stereo unspecified)	none
O=C(NNc1c(Cl)cc(Cl)cc1Cl)c1n[nH]c(=O)c2ccccc12	none (no result: Cruzain noTriton, Cruzain inh Det)
Cc1cc(C)cc(Nc2nc(-c3ccc(S(=O)(=O)N4CCCC4)cc3)cs2)c1	Cruzain noTriton 15.8µM
O=C(COC(=O)c1ccc(Cl)nc1)NC(=O)c1ccccc1	none (no result: Cruzain noTriton, Cruzain inh Det)
COC(=O)c1ccc(NC(=O)CSc2nc3cc4ccccc4cc3[nH]2)cc1	none (no result: NS1 function inh)
OC1C[N+]2(CCCCC2)C1	none
Cc1csc(NC(=O)CSc2nnc(NC(=O)COc3ccc(Cl)cc3)s2)n1	Cruzain noTriton 5.01µM
Cc1ccc(S(=O)(=O)N2CN3CCN(C3)C2)cc1	none
COc1ccc(NC(=O)Cn2cc(S(=O)(=O)N3CCN(c4ccccc4F)CC3)c3ccccc3c2=O)cc1Cl	Cruzain noTriton 7.94µM (no result: NS1 function inh)
CCS(=O)(=O)N1Cc2ccccc2CC1C(=O)Nc1nc2ccc(C)cc2s1 (stereo unspecified)	Cruzain noTriton 12.6µM
CCn1c(-c2ccc(-c3ccccc3)cc2)c[nH]c1=S	Cruzain noTriton 10µM
Cc1ccc(-c2nn(-c3cc(Cl)ccc3[N+](=O)[O-])c(=O)c3ccccc23)cc1	Cruzain noTriton inconclusive
Nn1cnnc1N/N=C\c1ccc(-c2ccccc2[N+](=O)[O-])o1	Cruzain inh Det 20µM
CCOC(=O)C1(Cc2ccccc2)CCCN(Cc2ccc(OCC)c(CO)c2)C1 (stereo unspecified)	none (no result: Cruzain noTriton, Cruzain inh Det)
Cc1cccc(C2=NN(c3ccccc3)[C@@H](C(=O)N3CCOC3=O)[C@@H]2c2ccc(Cl)cc2)c1	Cruzain noTriton 22.4µM (no result: NS1 function inh)
COC(CNC(=O)c1ccc2c3c(onc13)-c1ccccc1C2=O)OC	none (no result: Cruzain noTriton, Cruzain inh Det)
Nc1sc(-c2ccccc2)cc1C(=O)O	none
Cc1ccc(-c2csc(Cc3nc(-c4cc5ccccc5oc4=O)cs3)n2)cc1	Cruzain noTriton 6.31µM
CCCCn1c(=O)c(C(=O)NCc2ccccc2OC)c(O)c2ccccc21	none (no result: Cruzain noTriton, Cruzain inh Det)
COc1ccc(-c2cc(C(=O)OC(C)C(=O)Nc3c(C)n(C)n(-c4ccccc4)c3=O)c3ccccc3n2)cc1 (stereo unspecified)	Cruzain noTriton inconclusive
CCOc1ccccc1C(=O)Nc1ccc(S(=O)(=O)Nc2nc(C)cc(C)n2)cc1	none (no result: NS1 function inh)
COc1ccc2c(c1)CC/C(=C/c1ccco1)C2=O	Cruzain noTriton 20µM, Cruzain inh Det 22µM
CCc1cc2ccc(C)cc2nc1SCC(=O)Nc1cc(C)on1	none (no result: Cruzain noTriton, Cruzain inh Det)
COC(=O)c1ccccc1NC(=O)c1ccc(COc2ccc3c(c2)CCC3)cc1	Cruzain noTriton inconclusive
O=C(N/N=C/c1c[nH]c2ccccc12)c1cc(-c2ccc(-c3ccccc3)cc2)n[nH]1	Cruzain noTriton 7.9µM
O=S(=O)(c1ccc(-c2csc(Nc3ccc(F)cc3)n2)cc1)N1CCCC1	Cruzain noTriton inconclusive
COc1ccc(/C=C(\C#N)c2nc3ccc(C)cc3[nH]2)cc1Oc1ccc(C(F)(F)F)cc1[N+](=O)[O-]	Cruzain noTriton 5µM
CSc1nnc(-c2cnccn2)n1CCCN1CCCC1=O	none
COc1ccc(/C=N/Nc2nc3ccccc3[nH]2)cc1OC	none
CCn1cc(/C=N\NC(=O)COc2cccc(C)c2C)c(C)n1	none
COc1cc(O)c(CC=C(C)C)c(O)c1C(=O)CCc1ccc(O)cc1	none (no result: Cruzain noTriton, Cruzain inh Det)
Cc1nc(-c2ccc(S(=O)(=O)N3CCOCC3)cc2)cs1	none (no result: Cruzain noTriton, Cruzain inh Det)
CCOC(=O)c1c(NC(=O)c2ccccc2OCC)sc2c1CCC(CC)C2 (stereo unspecified)	none (no result: NS1 function inh)
CCc1nnc(SCC(=O)Nc2nccs2)n1CC	none (no result: Cruzain noTriton, Cruzain inh Det)
CCc1cccc(NC(=O)c2cc(S(=O)(=O)N3CCCCCC3)cn2C)c1	none (no result: NS1 function inh)
Cc1cc(C)c2c(-c3ccc(-c4ccc(C(F)(F)F)cc4)cc3)cc(=O)oc2c1	Cruzain noTriton 25µM (no result: NS1 function inh)
Cc1ccc(-n2nnnc2C(Cl)c2nnnn2-c2ccc(C)cc2)cc1	none
O=C(Cc1coc2ccc3ccccc3c12)N1CCc2ccccc21	Cruzain noTriton 12.6µM
Cc1ccc2nc(/C(C#N)=C\c3ccc(Oc4ccc(C(F)(F)F)cc4[N+](=O)[O-])cc3)[nH]c2c1	Cruzain noTriton 7.9µM
CS(=O)(=O)c1cccc(S(=O)(=O)N2CCN(c3ccccn3)CC2)c1	none (no result: Cruzain noTriton, Cruzain inh Det)
COc1cc(C2NC(C(=O)O)Cc3c2[nH]c2ccccc32)cc(OC)c1OC (stereo unspecified)	none
N=C1/C(=C/c2ccco2)C(=O)N=C2SC(CC(=O)N3CCCC3)=NN12	none (no result: Cruzain noTriton, Cruzain inh Det)
Cc1cc(C)c(-c2csc(-c3cc4ccccc4oc3=O)n2)cc1C	none (no result: NS1 function inh)
COc1ccc(/C=N/OC/C(O)=C(\C#N)c2nc3ccccc3[nH]2)cc1OC	none
O=C(CN1C(=O)C2(SCC(=O)N2c2ccccc2)c2ccccc21)NCCc1ccccc1 (stereo unspecified)	none (no result: NS1 function inh)
O=C(CSc1nc2ccccc2c(=O)n1Cc1ccco1)NCc1ccco1	none
CNc1ccccc1C(=O)OC(C)C(=O)Nc1ccc(S(=O)(=O)N2CCCC2)cc1 (stereo unspecified)	none (no result: Cruzain noTriton, Cruzain inh Det)
COc1ccc(C2Nc3ccccc3C(=O)N2Cc2ccco2)cc1COc1ccccc1F (stereo unspecified)	Cruzain noTriton 25.1µM
Cc1ccc(CNC(=O)Cn2ccc3cc(S(=O)(=O)N4CCCCCC4)ccc32)cc1	none (no result: Cruzain noTriton, Cruzain inh Det)
Cc1ccc(-c2nnc(/C=C/c3ccccc3)o2)cc1	none
O=C(NC(=S)N1CCN(c2ccccc2)CC1)c1c(F)cccc1F	none (no result: Cruzain noTriton, Cruzain inh Det)
C=C(C)CNC(=S)N=Nc1c(O)[nH]c2ccc([N+](=O)[O-])cc12	none (no result: Cruzain noTriton, Cruzain inh Det)
COc1cc(Cl)c(C)cc1NC(=O)Cn1cc(S(=O)(=O)N2CCN(c3ccccc3F)CC2)c2ccccc2c1=O	none (no result: NS1 function inh)
Cc1nc(-c2ccc(S(=O)(=O)N3CCCCCC3)cc2)cs1	none
Nc1nnc(CC(=O)N/N=C/c2ccc([N+](=O)[O-])cc2)s1	none (no result: Cruzain noTriton, Cruzain inh Det)
CCS(=O)(=O)N1Cc2ccccc2CC1C(=O)Nc1nnc(SCc2ccc(C#N)cc2)s1 (stereo unspecified)	Cruzain noTriton 25.1µM, NS1 function inh inconclusive
COc1ccccc1[C@@H]1C(c2ccc(F)cc2)=NN(c2ccccc2)[C@H]1C(=O)N1CCOC1=O	Cruzain noTriton inconclusive, NS1 function inh inconclusive
O=C(N/N=C/c1cccc(OC2CSC2)c1)c1ccccc1O	Cruzain noTriton 10µM
COc1ccc(C(=O)Nc2nnc(-c3ccc(F)cc3)s2)c(OC)c1	none (no result: Cruzain noTriton, Cruzain inh Det)
CC1=CC(C)(C)n2c(O)c(N=NC(N)=S)c3c(C)ccc1c32	Cruzain noTriton 20µM, Cruzain inh Det inconclusive
CN1CCc2nc(SCC(=O)Nc3ccc(OC(F)(F)F)cc3)c(C#N)c(-c3cccs3)c2C1	Cruzain noTriton inconclusive, NS1 function inh inconclusive
Cc1ccc(-n2nnc(-c3nsc(NC(=O)c4ccccc4C)n3)c2C)cc1Cl	none (no result: NS1 function inh)
